ADAM10 inh = human ADAM10 inhibitors, primary screen, biochemical, QFRET, HTS | 0.62% of 370,000 active | Disintegrin and metalloproteinase domain-containing protein 10 (Homo sapiens), O14672 | inhibition, % at 7 µM | recombinant ADAM10, EDANS/DABCYL FRET peptide cleavage, 3 h;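 active = inhibition above a per-campaign cutoff equal to the mean of compounds falling between control-based bounds plus 3 SD, cut at about 20% in these data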
Target sequence (O14672 214-748 limits assumed): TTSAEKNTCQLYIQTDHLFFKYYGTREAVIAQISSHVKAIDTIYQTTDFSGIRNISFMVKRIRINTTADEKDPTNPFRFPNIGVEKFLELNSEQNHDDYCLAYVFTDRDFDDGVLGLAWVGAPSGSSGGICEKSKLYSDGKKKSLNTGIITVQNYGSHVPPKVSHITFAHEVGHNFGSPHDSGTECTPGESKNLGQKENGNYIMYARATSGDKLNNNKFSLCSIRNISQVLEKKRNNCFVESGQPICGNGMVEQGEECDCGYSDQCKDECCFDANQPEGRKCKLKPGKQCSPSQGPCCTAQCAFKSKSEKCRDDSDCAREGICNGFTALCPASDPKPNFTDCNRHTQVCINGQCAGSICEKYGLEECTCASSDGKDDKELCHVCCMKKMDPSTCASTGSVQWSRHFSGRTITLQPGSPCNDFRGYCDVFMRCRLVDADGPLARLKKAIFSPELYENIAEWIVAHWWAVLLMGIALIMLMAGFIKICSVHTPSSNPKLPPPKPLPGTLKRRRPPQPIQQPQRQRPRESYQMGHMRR
FAS-TE inh = FAS thioesterase domain inhibitors, primary screen, biochemical, fluorescence intensity, uHTS; recombinant FAS-TE, OMFH fluorogenic substrate, fluorescence endpoint; Fatty acid synthase (Homo sapiens), P49327; 0.67% of 360,000 active; inhibition, % at 15 µM;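 active = compounds whose normalised, plate-corrected inhibition of enzyme fluorescence in the single-dose primary screen is 50% or more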
HGIII-sPLA2 inh = human group III sPLA2 inhibitors, primary screen, biochemical, QFRET, BODIPY PC-A2 liposome substrate; QFRET BODIPY PC-A2 liposome hydrolysis, fluorescence; inhibition, % at 12.2 µM; 0.56% of 370,000 active; AID 743126, 2013;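 active = inhibition above mean plus 3 SD of compounds lying within the high and low control bounds, cut at about 19% in these data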
GRIN3A LBD mod = binders of NR3A ligand-binding domain, primary screen, biophysical, differential scanning fluorimetry, uHTS. NR3A LBD differential scanning fluorimetry, Tm shift; 0% = protein alone, 100% = glycine-bound protein. Tm shift relative to glycine control, % at 25 µM. AID 1259313, 2017. 2.5% of 340,000 active. Glutamate receptor ionotropic, NMDA 3A (GRIN3A) ligand-binding domain;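 active = melting temperature shift of at least 10% of the positive control shift, at one fixed dose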
ADAM17 inh = ADAM17 inhibitors, primary screen, biochemical, QFRET; Disintegrin and metalloproteinase domain-containing protein 17 (Homo sapiens), P78536; recombinant ADAM17, EDANS/DABCYL FRET peptide cleavage; inhibition, % at 6.95 µM; 0.83% of 370,000 active; AID 720648, 2013;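 active = inhibition above the mean of compounds lying between control limits plus 3 SD, set per campaign, cut at about 8.5% in these data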
Hits are given with their value; n = inactive; x = no result shown. This is a sample that favours compounds with a hit; in the whole collection about 4.3% have one here.

SMILES | ADAM10 inh | FAS-TE inh | HGIII-sPLA2 inh | GRIN3A LBD mod | ADAM17 inh
CC1CCN(c2ccc(/C=C(\C#N)c3nn(-c4ccccc4)c(N)c3C#N)cc2[N+](=O)[O-])CC1 | n | n | n | 10 | n
O=C(NC1CCCCN(Cc2cccc(C(F)(F)F)c2)C1=O)c1ccc(Cl)cc1 (configuration not stated) | n | x | n | x | n
Cc1cccc(N2C(=O)N3[C@H](c4ccc(Cl)cc4)[C@@H]4C(=O)N(C5CCCCC5)C(=O)[C@@H]4[C@]3(Cc3ccc(Cl)cc3)C2=O)c1 | x | 94 | x | 21 | x
Cc1ccc(-c2c(C(=O)N/N=C/c3c[nH]c4ccccc34)nnn2-c2nonc2N)cc1 | n | n | n | 26.0 | n
CCN(CC)c1ccc(/C=N/NC(=O)c2cccc(S(=O)(=O)Nc3ccccc3OC)c2)c(O)c1 | n | n | n | 14 | n
O=[N+]([O-])c1ccc(/C=N/n2cnc3ccccc32)s1 | n | n | n | n | n
CCOC(=O)c1ccc(N2C(=O)c3n[nH]c(C)c3C2c2cccnc2)cc1 (configuration not stated) | n | n | n | n | n
CCCCCCCCN1C(=O)[C@@H](CC(=O)NCCCOC)C[C@@]2(C(=O)OC)C1=C[C@H](C(C)C)O[C@@H]2C1CC1 | n | x | n | x | n
COc1ccc(C(=O)N2CC(c3ccccc3)CC2=O)cc1 (configuration not stated) | n | n | n | n | n
CC(=O)Nc1ccc(-c2csc(Nc3ccccn3)n2)cc1 | n | n | n | 30 | n
Cc1ccc(NC(=O)CC2C(=O)N(Cc3ccccc3)C(=S)N2NC(=O)c2ccccc2)c(C)c1 (configuration not stated) | n | n | n | 11 | n
Cc1oc(CC(C)C)cc1C(=O)Nc1cccc2ccccc12 | n | n | n | 25 | n
CCN1C(=O)[C@H]2[C@@H](c3ccc(-c4ccc(F)cc4)c(OC)c3)N3CCC[C@@]3(C(=O)OC)[C@H]2C1=O | n | n | n | n | n
CCOC(=O)c1sc(NC(=O)Nc2cccc(Cl)c2)cc1C | n | n | n | 23.5 | n
O=C(Nc1cccc(Cl)c1)Nc1sccc1-c1nc2ccccc2s1 | n | n | n | 28.6 | n
CC(C)(C)c1ccc(CNc2ccc([N+](=O)[O-])cn2)cc1 | n | n | n | n | n
Cc1ccc(NC(=O)CS(=O)CC(=O)Nc2cnc3ccccc3c2)cc1Cl (configuration not stated) | n | n | n | 32 | n
CNc1c(NS(=O)(=O)c2ccc(OC)c(Cl)c2)c(=O)oc2ccccc12 | n | n | n | 16 | n
CCOC(=O)c1c(-c2ccccc2)csc1NC(=O)CSc1nnnn1C | n | n | n | n | n
Nc1ccc(N2CCOCC2)c(S(=O)(=O)Nc2cc(Cl)ccc2Cl)c1 | n | n | n | n | n
CCOC(=O)C1=CCN(S(=O)(=O)c2ccc(Cl)cc2)C1c1ccc(Br)cc1 (configuration not stated) | n | x | n | x | n
O=C(CCCC(=O)Nc1ccc(Br)cc1)N/N=C/c1ccccc1 | n | n | n | 10.0 | n
C#CCOCCOCCOCCNc1nc(N2CCN(C(=O)CCCCCCCCCCNC(=O)[C@H]([C@@H](C)CC)n3cc(CCCCCN)nn3)CC2)nc(N2CCN(C(=O)CCCCCCCCCCNC(=O)[C@H](CCCCN)n3cc(CCCC(=O)O)nn3)CC2)n1 | x | n | x | 21.6 | x
Cc1c([N+](=O)[O-])cc(C(=O)Nc2ccc(NC(=O)c3ccco3)cc2)cc1[N+](=O)[O-] | n | n | n | 25 | n
C[C@H]1CCCN1c1ccc2c(c1)OCCCN(C1CC1)S2(=O)=O | n | x | n | x | n
SMILES | ADAM10 inh | FAS-TE inh | HGIII-sPLA2 inh | GRIN3A LBD mod | ADAM17 inh
Cn1c(=O)c2c(ncn2CC(=O)OCCCC(=O)c2ccc(Br)cc2)n(C)c1=O | n | n | n | 18 | n
O=C(Nc1cccc([N+](=O)[O-])c1)NC1CCCCN(Cc2ccc(Cl)cc2)C1=O (configuration not stated) | n | x | n | x | n
Cc1noc(C)c1C(C)C1=CCCCC1 (configuration not stated) | n | x | n | x | n
Cc1cccc(Nc2nc(-c3ccc(O)c(O)c3)cs2)n1 | n | n | n | 39 | n
CC1=CC(C)(C)NC(=S)N1c1ccc2ccccc2c1 | n | n | n | n | n
CC(=O)Nc1ccc(/C=C/c2noc(-c3ccccc3O)n2)cc1 | x | n | x | 12 | x
O=C(/C=C/c1ccccc1Cl)Nc1ccc2c(c1)C(=O)NC2=O | n | n | n | n | n
O=C(Nc1ccc(Nc2ccccc2)cc1)c1ccccc1 | n | x | n | 13.5 | n
Cc1ccc(-c2nc3ncccn3c2NC(=O)Nc2ccc(OC(F)(F)F)cc2)cc1 | n | x | n | x | n
Cc1ccnc(Nc2nc(-c3ccc(O)c(O)c3)cs2)c1 | n | n | n | 39 | n
O=C(Nc1cc(-c2ccccc2)[nH]n1)c1ccc(Cl)cc1 | n | n | n | 18.5 | n
O=C(O)C(c1ccccc1)N1C(=O)/C(=C\c2ccc(-c3ccc(Br)cc3)o2)SC1=S (configuration not stated) | n | n | n | n | n
CCc1ccc2[nH]c3nc(SCCN4CCOCC4)nnc3c2c1 | n | n | n | n | n
COc1cc(OC)cc(C(=O)NCC2CCN(C(=O)C(=O)c3cccs3)CC2)c1 | n | x | n | x | n
Cc1ccc(C(C)C)c(OCc2ccc(C(=O)N/N=C/c3ccc(O)cc3O)cc2)c1 | n | n | n | 26.0 | n
COc1ccc2nc(SCC(=O)C(C)(C)C)[nH]c2c1 | n | n | n | 123 | n
O=C(c1ccc2c(=O)n(C3CCCC3)c(=S)[nH]c2c1)N1CCN(C2CCCCC2)CC1 | n | n | n | n | n
O=C(Nc1ccccc1)c1ccc(NC(=O)C2CC2)cc1 | n | n | n | 15.9 | n
Cc1ccc(CNC(=O)C(=O)NCC2CCCO2)cc1 (configuration not stated) | n | n | n | 16 | n
O=C(Nc1ccc(Cl)cc1)Nc1ccc2c(c1)OCO2 | n | n | n | n | n
